Screening results as filed in PubChem BioAssay.
FBPA Giardia inh = qHTS Assay for Inhibitors of Fructose-1,6-bisphosphate Aldolase from Giardia Lamblia; purified Giardia FBPA; Potency, µM (highest dose often 59.6 µM), for inactives: at the highest dose activity, negative = inhibition, usual class: inhibitors; hit rate 0.71% among 290,000; AID 2451, 2010; note: potency is the fitted concentration of half-maximal effect; % is set by controls: 0 for no effect and ±100 for the full control effect; nearly all actives have a fitted effect of over 55% in size
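Giardia FBPA (40 nM reagent) was preincubated 10 min at RT with compound (up to 57.5 uM final), then substrate plus GAPDH/TPI/NAD/arsenate coupling system with diaphorase/resazurin was added; resorufin fluorescence (525/598 nm) was read after 20 min.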
Cycloheximide cs = Cycloheximide Counterscreen for Small Molecule Inhibitors of Shiga Toxin; max response, %; hit rate 12% among 300,000; cell reporter, cycloheximide protein synthesis inhibition counterscreen; in the data active = max response mostly above about 13%, no sharp cut-off; inactive = mostly below about 14%; note: read at 38.3 µM for the half of the compounds with a filed dose; 0% is about no effect
RE007 growth inh = qHTS Assay for Inhibitors of the HIV-1 protein Vpr; Potency, µM (doses to about 92.2 µM), without a hit: at the highest dose activity change, negative = less growth, actives largely listed as inhibitors; S. pombe RE007 Vpr strain, BacTiter-Glo ATP luminescence, 24 h; AID 651644, 2012; hit rate 0.21% among 360,000; active = well fitted falling curve with a large enough effect; inconclusive = small, poorly fitted or top-dose-only effect; inactive = no such curve, though single readings can be large or run the other way; note: potency is the fitted concentration of half-maximal effect; % is set by controls: 0 for no effect and ±100 for the full control effect; nearly all actives have a fitted effect of over 50% in size
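Fission yeast RE007 carrying one integrated HIV-1 vpr copy, seeded at OD 0.01 in PMG+AL medium with 23 nL pinned compound. Grown 24 h at 30 degrees; viability read by BacTiter-Glo luminescence after 5 min.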
LmPK inhibitor = qHTS Assay for Inhibitors of Leishmania Mexicana Pyruvate Kinase (LmPK) | Q27686 | purified LmPK, Kinase-Glo ATP luminescence, 1 h | Potency, µM (series often up to 57.5 µM), for inactives: top-dose activity change, negative = inhibition, actives largely listed as inhibitors | hit rate 0.37% among 290,000 | AID 1721, 2009; note: potency is the fitted concentration of half-maximal effect; % is set by controls: 0 for no effect and ±100 for the full control effect
Target sequence (Q27686 whole entry, looked up): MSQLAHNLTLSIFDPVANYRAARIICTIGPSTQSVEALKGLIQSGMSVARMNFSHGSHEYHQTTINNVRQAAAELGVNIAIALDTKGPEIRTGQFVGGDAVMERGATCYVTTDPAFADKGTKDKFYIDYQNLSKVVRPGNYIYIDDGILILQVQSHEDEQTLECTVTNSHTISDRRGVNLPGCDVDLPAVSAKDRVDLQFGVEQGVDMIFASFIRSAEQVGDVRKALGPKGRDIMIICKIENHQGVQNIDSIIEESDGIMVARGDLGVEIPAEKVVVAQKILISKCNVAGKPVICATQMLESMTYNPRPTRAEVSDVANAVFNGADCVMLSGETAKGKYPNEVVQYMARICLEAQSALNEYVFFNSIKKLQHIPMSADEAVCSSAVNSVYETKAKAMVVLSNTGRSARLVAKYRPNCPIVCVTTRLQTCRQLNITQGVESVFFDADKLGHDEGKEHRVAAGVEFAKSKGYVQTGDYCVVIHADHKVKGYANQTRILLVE
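Screened at intermediate enzyme activity to detect both inhibitors and activators: LmPK at 0.1 nM, with a 0.5 nM enzyme column as activation reference. PEP 0.5 mM, ADP 0.1 mM; ATP detected by luminescence after 1 h.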
Shiga inhibitor = A qHTS for Small Molecule Inhibitors of Shiga Toxin; Vero cells, Shiga toxin protein synthesis inhibition reporter; inhibition, % at 38.7 µM; hit rate 9.2% among 290,000; AID 2315, 2010; in the data active = inhibition mostly above about 28%, no sharp cut-off; inactive = mostly below about 43%; note: 0% is about no effect
TbPYK inhibitor = qHTS of Trypanosoma Brucei Inhibitors; pyruvate kinase (Trypanosoma brucei), Q57TT1; TbPYK enzyme, Kinase-Glo Plus ATP luminescence, 45 min; Potency, µM (series often up to 76.8 µM), inactives show at the top dose activity, negative = inhibition, usual class: inhibitors; hit rate 0.12% among 410,000; AID 624173, 2012; note: potency is the fitted concentration of half-maximal effect; % is set by controls: 0 for no effect and ±100 for the full control effect; nearly all actives have a fitted effect of over 50% in size
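In this concentration-response screen, enzyme-free wells defined baseline while DMSO plates tracked drift. Each reaction combined TbPYK, substrate, compound and 130 uM ADP for 45 min at room temperature. Kinase-Glo Plus luminescence gave the signal.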
An asterisk follows results filed as active; ? = inconclusive; nt = no result shown; + = active, no number; [ ] = another dose, or the depositor's remark. This excerpt belongs to a sample that is enriched for hits. Unless noted, calls come from the whole dose curve; as a rule, active = well fitted curve in the direction sought with a large enough effect; inconclusive = small, poorly fitted or top-dose-only effect, or another doubt; inactive = no such curve, though single readings can be large; an effect the other way counts as inactive or inconclusive.

SMILES	FBPA Giardia inh	Cycloheximide cs	RE007 growth inh	LmPK inhibitor	Shiga inhibitor	TbPYK inhibitor
COC(=O)c1ccc(OCC(=O)c2ccc(C)c(C)c2)cc1	1%	24*	-21%	0%	82*	4%
CCn1c(COc2ccccc2C)nc2ccccc21	0%	33*	?	-23%	39*	6%
CCc1nnc(NC(=O)c2sc3nc4c(cc3c2N)CCCCC4)s1	7%	42*	-7%	-4%	46*	5%
COc1ccc(N2CCN(C(=O)CSc3nc(-c4ccccc4)no3)CC2)cc1	nt	nt	nt	nt	nt	-3%
CN1CCN(/N=C/c2ccc(Cl)c(Cl)c2)CC1	9%	38*	?	-6%	84*	26%
COc1ccc(NC(=O)c2ccccn2)cc1	-4%	24	?	11µM*	19	-29%
Cc1ccccc1CN1CC2=C(CCN(Cc3ccccc3)C2=O)N2CCN=C12	nt	nt	-16%	nt	nt	-6%
O=C(NCc1ccccc1)c1nc(-c2cccs2)no1	2%	17	?	0%	38	-4%
CN(CC(=O)Nc1ccccc1Cl)C1CCCCC1	4%	7	-21%	0%	15	-5%
COc1cc(OC)c(NC(=O)c2ccc3c(c2)N(Cc2ccc(C)cc2)CCS3)cc1Cl	nt	nt	nt	nt	nt	0%
CC(C)(CO)NCc1cccc(OCc2ccc(Cl)cc2)c1	-9%	14	-23%	3%	+	-7%
O=C(COc1ccccc1)Nc1nc2cc3c(cc2s1)OCCO3	-19%	28*	-7%	-11%	19	-4%
O=C(NNC1=C(C(=O)C(F)(F)F)CCC1)c1cccc(O)c1	0%	31*	27%	4%	64*	-1%
CCOC(=O)CC(NC(=O)Cn1nnc(-c2ccccc2)n1)c1ccc(OC)cc1 (stereo unspecified)	10%	25*	2%	-2%	13	-9%
C/C(=N/NC(=O)c1cnccn1)c1ccncc1	-1%	17	-6%	0%[11.5 µM]	31	3%
COC(=O)c1cnc(SCC(=O)c2ccccc2)n1C	6%	43*	nt	?	100*	-21%
CN1CCN(c2nc(-c3ccoc3)nc3ccccc23)CC1	1%	nt	nt	nt	nt	nt
COc1ccc(-c2nc(C)c(CCNC(=O)C(=O)Nc3cc(C)cc(C)c3)s2)cc1OC	nt	nt	nt	nt	nt	-8%
CCOc1c2ccoc2nc2c(OC)c(OC)ccc12	-18%	18*	-20%	3%	18	3%
Cc1cc(C)c2sc(N)nc2c1	-3%	-4	-15%	-2%	8	1%
COc1ccc(/C=C2\CC/C(=C\c3ccc(OC)cc3OC)C2=O)c(OC)c1	-13%	26*	1%	1%	60*	-7%
Cn1cnc(S(=O)(=O)N2CCCC(C(=O)NCc3ccc(F)cc3)C2)c1 (stereo unspecified)	nt	nt	nt	nt	nt	2%
Cc1ccc(C(=O)Cn2ncsc2=N)cc1	1%	52*	-6%	-1%	127*	-7%
COc1ccc2cc(C(=O)N3CCc4ccccc43)[nH]c2c1	-20%	34*	2%	0%	100*	-14%
CCNC(=O)c1sc(-c2ccccc2)nc1C	7%	45*	7%	-2%	66*	2%
SMILES	FBPA Giardia inh	Cycloheximide cs	RE007 growth inh	LmPK inhibitor	Shiga inhibitor	TbPYK inhibitor
CC(C)CC(=O)Nc1cccc(-c2csc(-c3ccccc3)n2)c1	8%	39*	-4%	6%	+	-5%
COc1ccc(S(=O)(=O)N2CCCC2CNC(=O)C(=O)NCc2ccccn2)cc1 (stereo unspecified)	nt	nt	10%	nt	nt	-1%
Cc1ccc(N=c2c([N+](=O)[O-])nn(-c3ccc4c(c3)OCCO4)n2O)c(Cl)c1	-8%	35*	nt	-9%	89*	nt
CCOc1ccc(C(Nc2ccc(C)cc2)P2(=O)OCCC(C)O2)cc1 (stereo unspecified)	0%	-3	15%	8%	-2	-2%
COc1ccc(CN2CCN(Cc3ccco3)CC2)cc1	?	-2	-2%	-3%	-5	-4%
COc1ccc(OC)c(NC(=O)C2(C)CCN2C(=O)C(C)(C)c2ccccc2)c1 (stereo unspecified)	nt	nt	0%[18.4 µM]	nt	nt	-1%
Cc1cccc(NC(=O)c2ccc(C(=O)Nc3cccc(C)c3)nc2)c1	-9%	23	-7%	-3%	64*	-11%
OC[C@@H]1CN(Cc2ccccc2)C[C@H](n2cnc3c(NC4CCCC4)ncnc32)O1	nt	nt	7%[18.4 µM]	nt	nt	-2%
CCOc1ccc(S(=O)(=O)N(CC(=O)N2CCc3ccccc32)Cc2ccco2)cc1	-3%	31*	16%	-3%	83*	-1%
Cc1ccc(/C=N\NC(=O)c2ccc3c(c2)OCO3)o1	nt	37*	12%	-17%	53	0%
CCN1CCN(c2oc(-c3ccco3)nc2C#N)CC1	0%	-1	-7%	0%	42	-2%
COc1cc(OC)cc(C(=O)Nc2ccc(N3CCN(C(=O)c4cccs4)CC3)cc2)c1	nt	-2	4%	-3%	-23	7%
CCOc1ccc(CCNC(=O)CCCc2cc(-c3ccc(OCC)cc3)on2)cc1	nt	nt	nt	nt	nt	-1%
Cc1ccc2c(c1)-c1nc3ccccc3cc1C2=NC1CCCCC1	0%	55*	2%	-10%	85*	6%
Cc1ccc2c(c1)C(=NC1CCCCC1)c1cc3ccccc3nc1-2	11%	51*	-25%	-5%	41*	-6%
COc1ccc(C(=O)NCC(c2cccnc2)N2CCc3ccccc3C2)cc1OC (stereo unspecified)	nt	nt	nt	nt	nt	-9%
Cc1nn(C)c2c1c(C(F)(F)F)cc(=O)n2CC(=O)Nc1ccc(F)cc1F	nt	nt	nt	nt	nt	5%
Cc1ccc(OCCCCn2ccnc2)c([N+](=O)[O-])c1	?	21*	-13%	-2%	36	-19%
CCC(C)Sc1ccc([C@H]2N[C@@](C)(C(=O)OC)[C@H]3C(=O)N(C)C(=O)[C@@H]23)cc1 (stereo partly specified)	nt	nt	12%	nt	nt	5%
